# Assay results as given in PubChem BioAssay (Tox21).
# Records with an inconclusive call do not appear. Where a call stands in place of a potency, no number is given. Active and inactive are the calls of the source. Unless noted, calls follow the shape of the full dose curve.
# Biological target: Retinoic acid receptor RXR-alpha (Homo sapiens) (UniProt P19793)
# Test: qHTS assay to identify small molecule agonists of the RXR signaling pathway (AID 1159527); also: nearly all actives have a fitted effect of over 35% in size; also: potency is read from the fitted curve at half-maximal effect
# Conditions: HEK293T RXRa-UAS-bla, beta-lactamase ratio, 16 h; series mostly up to 76.8 µM
# Method in brief: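 Using 9-cis retinoic acid as the reference agonist, chemicals were tested in HEK 293T cells […] for 16 hr; substrate loading lasted 2 hr at room temperature.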
# Retinoic acid receptor RXR-alpha (Homo sapiens), sequence (P19793 whole entry, looked up): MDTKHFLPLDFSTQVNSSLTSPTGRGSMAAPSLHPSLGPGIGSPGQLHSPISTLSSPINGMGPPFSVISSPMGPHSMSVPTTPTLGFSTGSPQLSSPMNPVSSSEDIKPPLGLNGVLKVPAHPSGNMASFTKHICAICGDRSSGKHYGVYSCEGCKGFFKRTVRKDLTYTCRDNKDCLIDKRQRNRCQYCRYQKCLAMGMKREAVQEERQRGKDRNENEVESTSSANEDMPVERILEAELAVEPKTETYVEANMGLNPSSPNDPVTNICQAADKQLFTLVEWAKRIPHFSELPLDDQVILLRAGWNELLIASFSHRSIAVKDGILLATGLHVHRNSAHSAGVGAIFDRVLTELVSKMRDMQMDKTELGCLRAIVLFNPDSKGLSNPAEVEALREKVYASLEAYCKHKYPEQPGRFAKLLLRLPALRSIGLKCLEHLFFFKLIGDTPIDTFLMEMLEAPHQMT
Structure (SMILES),Potency,activation
CN(C)CCN(C)C,inactive,–
O=C(CCl)NCO,inactive,–
Cc1ccc2c(c1)C1CN(C)CCC1N2 (stereo not drawn),–,-0.325% [at 15.8 µM] (inactive)
CCC(=O)c1ccc(Cl)cc1,inactive,–
O=[N+]([O-])c1cccc(CCl)c1,inactive,–
CCOC(=O)NC(C)(C)Cc1ccc(Cl)cc1,inactive,–
CCOC(=O)C(Cl)Cc1cc(-n2nc(C)n(C(F)F)c2=O)c(F)cc1Cl (stereo not drawn),inactive,–
CCCCS(=O)(=O)Cl,inactive,–
S=C=S,inactive,–
c1ccc2c(c1)CCNC2,inactive,–
C#CCOC(=O)/C=C(C)/C=C/CC(C)CCCC(C)C (stereo not drawn),49 µM (active),–
CCCCCCCCSC(=O)Oc1cc(Cl)nnc1-c1ccccc1,inactive,–
O=[N+]([O-])CCO,inactive,–
CN=CNc1ccc(C)cc1C,inactive,–
Cc1ccc(S(=O)(=O)N[C@@H](CCCCN)C(=O)CCl)cc1,inactive,–
CCCN1CCC[C@@H]2Cc3nc(N)ncc3C[C@H]21,inactive,–
ClCCCCCCCl,inactive,–
CCC1(c2cccc(O)c2)CCCCN(C)C1 (stereo not drawn),inactive,–

Structure (SMILES),Potency,activation
COc1ccccc1OC,inactive,–
C=C(C)[C@H]1CN[C@H](C(=O)O)[C@H]1CC(=O)O,inactive,–
CCSC(=O)Cl,inactive,–
CCN1CCCC1CNC(=O)C(O)(c1ccccc1)c1ccccc1 (stereo not drawn),inactive,–
ClCCCCl,inactive,–
O=C(O)C(F)(F)C(F)(F)C(F)(F)C(F)(F)C(F)(F)C(F)(F)F,inactive,–
ClC(Cl)(Cl)Cl,inactive,–
CCOP(=O)(CN(CCO)CCO)OCC,inactive,–
CCC(C)C(C)(COC(N)=O)COC(N)=O (stereo not drawn),inactive,–
CC(=O)CN(CC(C)=O)N=O,inactive,–
CON(C)C(=O)Nc1ccc(Br)c(Cl)c1,inactive,–
CCCCCCCC(=O)Cl,inactive,–
C=CC=O,inactive,–
COc1cccc(C=O)c1,inactive,–
ClCOCCl,inactive,–
CC[C@H](O)C(C[C@H](C)N(C)C)(c1ccccc1)c1ccccc1,inactive,–
COc1cccc([C@@]2(O)CCCC[C@@H]2CN(C)C)c1,inactive,–

# Tested on: not listed separately
# Test: qHTS assay to identify small molecule agonists of the RXR signaling pathway - cell viability counter screen (AID 1159529; active = well fitted cell-killing curve with a large enough effect in the repeat runs; also: nearly all actives have a fitted effect of over 50% in size)
# Conditions: RXR-alpha-bla HEK293T viability, CellTiter-Glo, 16 h; series mostly up to 76.8 µM
# Method in brief: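 Compounds dissolved in DMSO were pinned onto HEK 293T cells carrying a beta-lactamase reporter under RXR-alpha control and incubated 16 hr. Cytotoxicity was then quantified by CellTiter-Glo luminescence.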
Structure (SMILES),Potency,"activity change, negative = cytotoxicity"
CN(C)CCN(C)C,inactive,–
O=C(CCl)NCO,inactive,–
Cc1ccc2c(c1)C1CN(C)CCC1N2 (stereo not drawn),–,-17.4% [at 15.8 µM] (inactive)
CCC(=O)c1ccc(Cl)cc1,inactive,–
O=[N+]([O-])c1cccc(CCl)c1,inactive,–
CCOC(=O)NC(C)(C)Cc1ccc(Cl)cc1,inactive,–
CCOC(=O)C(Cl)Cc1cc(-n2nc(C)n(C(F)F)c2=O)c(F)cc1Cl (stereo not drawn),inactive,–
CCCCS(=O)(=O)Cl,inactive,–
c1ccc2c(c1)CCNC2,inactive,–
C#CCOC(=O)/C=C(C)/C=C/CC(C)CCCC(C)C (stereo not drawn),inactive,–
CCCCCCCCSC(=O)Oc1cc(Cl)nnc1-c1ccccc1,inactive,–
CN=CNc1ccc(C)cc1C,inactive,–
Cc1ccc(S(=O)(=O)N[C@@H](CCCCN)C(=O)CCl)cc1,inactive,–
CCCN1CCC[C@@H]2Cc3nc(N)ncc3C[C@H]21,inactive,–
CCC1(c2cccc(O)c2)CCCCN(C)C1 (stereo not drawn),inactive,–
COc1ccccc1OC,inactive,–
C=C(C)[C@H]1CN[C@H](C(=O)O)[C@H]1CC(=O)O,inactive,–
CCSC(=O)Cl,inactive,–
CCN1CCCC1CNC(=O)C(O)(c1ccccc1)c1ccccc1 (stereo not drawn),inactive,–
O=C(O)C(F)(F)C(F)(F)C(F)(F)C(F)(F)C(F)(F)C(F)(F)F,inactive,–
CCOP(=O)(CN(CCO)CCO)OCC,inactive,–
CCC(C)C(C)(COC(N)=O)COC(N)=O (stereo not drawn),inactive,–
CC(=O)CN(CC(C)=O)N=O,inactive,–
CON(C)C(=O)Nc1ccc(Br)c(Cl)c1,inactive,–
CCCCCCCC(=O)Cl,inactive,–
C=CC=O,inactive,–
COc1cccc(C=O)c1,inactive,–
ClCOCCl,inactive,–
